Compound activity deposited in PubChem by Buhrlage Lab, Dana-Farber Cancer Institute and Novartis Institutes for BioMedical Research (Cambridge, Mass).
USP28 block: human USP28 deubiquitinase inhibition; AID 1645857; purified USP28, Ub-rhodamine cleavage fluorescence, 30 min; inhibition, % at 25 µM; hit rate 3% among 47,000; Q96RU2
USP30 block: human USP30 deubiquitinase inhibition | purified USP30, Ub-rhodamine cleavage fluorescence | inhibition, % at 25 µM | hit rate 5.3% among 47,000 | AID 1645860
USP17 block: human USP17-like deubiquitinase inhibition; hit rate 6.5% among 47,000; inhibition, % at 50 µM; purified USP17, Ub-rhodamine cleavage fluorescence, 3 h
Each line names hits and unclear results; the compound was inactive in the other large screens. Only some compounds are listed: those with a hit (about 11% of all), similar ones and a draw of the others. No stated cut-off is given here; in the data, active means inhibition above about 30%; inactive means the rest.

COc1ccc(-c2cc(N3CCC(NC(=O)c4ccccn4)C3)n[nH]2)cc1 (stereo not drawn)	none
O=C(COc1ccc(-c2ccccc2)cc1)N1CCN(C(=O)c2ccco2)CC1	USP30 block 31
COc1ccc2nc(NC(=O)CCn3c(-c4ccccc4)cc(C(C)=O)c3C)sc2c1	none
Cc1c(Cl)cccc1-c1ccc(CNCc2ccncc2)o1	none
COc1ccc(CNC(=O)c2ccccc2NC(=O)c2ccccc2F)cc1	none
CCOc1ccc(CCNC(=O)c2cnc(N3CCOCC3)c3ccccc23)cc1OCC	none
Cc1c(CC(=O)NCC(C)C)c(=O)oc2cc3c(cc12)CCC1(CCCCC1)O3	USP17 block 35.7
Cc1ccc(F)cc1S(=O)(=O)NCc1ccc(N2CCN(C)CC2)cc1	USP30 block 36.1
COc1cc(C2=NO[C@]3(C(=O)Nc4ccccc43)[C@H]2C(=O)c2ccc(C)cc2)ccc1OCC#N	USP17 block 43
COc1cccc(C2C3=C(CC(c4ccc(Cl)cc4)CC3=O)Nc3ccccc3N2C(=O)CCC(=O)O)c1 (stereo not drawn)	none
CCOC(=O)N1CCC(NCc2c(C(=O)O)n(Cc3ccc(C)cc3)c3ccccc23)CC1	none
O=C(N[C@@H]1C[C@@H](Oc2ccccc2)[C@H](O)[C@H]1N1CCCCC1)c1cn[nH]c1	none
Cc1nn(-c2ccccc2)c(C)c1C(=O)OCC(=O)Nc1cccc(Br)c1	USP28 block 81.0
CC(C)c1ccc(NC(=O)COc2nncc3ccccc23)cc1	USP30 block 33.2
COc1ccc(C(=O)Cn2ccnc2C(=O)NCc2ccc(C)cc2)cc1	none
COc1ccc(C(=O)Nc2ccc(-c3ccccc3)cc2)cc1OC	none
COc1ccc(-c2nnc(SCC(=O)Nc3ccc4[nH]c(=O)[nH]c4c3)n2C)cc1	none
O=C(COc1ccc(-c2ccccc2)cc1)N1CCC(Cc2ccccc2)CC1	none
Cc1ccccc1Cn1cccc(-c2nc(C3CC3)no2)c1=O	USP28 block 37.9
CC1CCN(S(=O)(=O)c2ccc3c(c2)CCCC(=O)N3CC(=O)NC(C)C)CC1	none
O=C(Cn1c(=O)c2ccccc2n(CC(=O)Nc2cccc(F)c2)c1=O)NCCc1ccccc1	USP30 block 37.6
CSCCC(NC(=O)c1ccc(Cl)cc1Cl)C(=O)OCC(=O)Nc1ccc2c(c1)OCCO2 (stereo not drawn)	none
COc1ccc(O)c(C(=O)OCc2cc(=O)oc3ccc4ccccc4c23)c1	USP17 block 51
O=C(NC1CCCCC1)C1CNCC12CCOCC2 (stereo not drawn)	none
Cc1sc(NC(=O)CN2CCc3ccccc3C2)nc1-c1ccc2c(c1)CCN2C(=O)C1CCCCC1	USP17 block 54
O=C(O)c1nc(SCc2cccc(F)c2)n2ccccc12	none
Cc1cc(C)c(NC(=O)COc2nncc3ccccc23)c(C)c1	none
COc1cccc(-c2nc(Cn3cccc(-c4nc(C)no4)c3=O)no2)c1	none
O=C(/C=C/c1ccco1)Nc1nc2c(s1)COCC2	none
C[C@@H]1C(=O)N2CCN(S(=O)(=O)c3ccc(Cl)cc3)C[C@H]2C(=O)N1C	none (no result: USP28 block, USP30 block)
O=C1C2=C(Nc3ccccc3SC2c2ccccc2[N+](=O)[O-])c2ccccc21 (stereo not drawn)	none
CCOc1ccc2[nH]c3c(=O)n(CCN4CCNCC4)cnc3c2c1	none
O=C(Nc1nccn(-c2ccc3c(c2)CCC3)c1=O)c1ccccc1	none
C/C=C/C=C/CCc1c(O)cc(CC=C(C)C)c(O)c1C=O	USP17 block 45.0
COc1ccc(Cl)cc1Nc1ncnc2sccc12	USP17 block 52 (no result: USP28 block, USP30 block)
CC(=O)Nc1ccc(NC(=O)/C(=C/c2ccccc2Cl)c2ccccc2)cc1	none
Cc1ccc2c(COC(=O)c3ccc4ccccc4c3)cc(=O)oc2c1	none
CCN1CCN(c2ccc(NC(=O)COc3ccccc3C)cc2)CC1	none
Cc1cc(C2CC(=O)Nc3c2c(C)nn3-c2nc3ccccc3[nH]2)c(C)s1 (stereo not drawn)	USP17 block 51
Nc1c(-c2ccccn2)nsc1C(=O)N1CCN(c2ccc(F)cc2)CC1	USP30 block 35.7
COc1cccc(-c2cc(C(=O)NCCN3CCOCC3)c3ccccc3n2)c1	none
